Screens as filed in PubChem BioAssay.
The full list was thinned out, with hits kept by preference.
STK33 inh = inhibitors of human STK33 kinase | inhibition, % at 12.5 µM | ADP-Glo luminescence, MBP substrate | AID 2322 | actives 0.44% (n = 27,000) | Q9BYT3; in the data active = inhibition above about 20%
PD-1 reverse act = reversal of PD-1 mediated T-cell inhibition | activation, % (concentration not given with the values) | primary human CD4 T cells, PD-L1 beads, CellTiter-Glo 96 h | 29,000 tested, under 10 active | AID 2316; call rule not given here;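 note: 0% = median vehicle wells and 100% = positive control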
NOMO-1 viab = STK33 inhibitor candidate reducing NOMO-1 cell viability | actives 7.5% (n = 37,000) | NOMO-1 AML viability, CellTiter-Glo luminescence, 72 h | inhibition, % (concentration not given with the values) | AID 2330; in the data active = inhibition above about 80%
The depositor's hits bear a star; ? = inconclusive; nt = not tested or not shown.

SMILES | STK33 inh | PD-1 reverse act | NOMO-1 viab
CCOC(=O)c1c(NC(=O)CSc2nccc(C)n2)sc(C)c1C | -1.1 | -3.5 | 18.3
C[C@H](CO)N1C[C@H](C)[C@H](CN(C)Cc2ccc3c(c2)OCO3)Oc2ccc(NS(=O)(=O)c3ccc(F)cc3)cc2C1=O | nt | -1.0 | 112.3*
C[C@@H]1CN([C@H](C)CO)C(=O)c2cccc(NC(=O)CCCCCC(=O)Nc3ccccc3N)c2O[C@@H]1CN(C)Cc1ccccc1 | nt | 0.9 | 47.9
Cc1cccc(C)c1OCC(=O)Nc1cccc(NC(=O)c2ccco2)c1 | 5.9 | 0.8 | 23.8
Cc1ccc(NC(=O)c2ccc(OC(=O)CN3C(=O)c4ccccc4C3=O)cc2)cc1 | -0.6 | nt | 42.8
O=C(CC1c2ccccc2Oc2ccccc21)Nc1ccc(Cc2ccncc2)cc1 | 4.3 | -4.2 | 134.6*
Cc1ccc(S(=O)(=O)Nc2ccc3c(c2)CC(=O)N([C@@H](C)CO)C[C@H](C)[C@@H](CN(C)Cc2ccc(C(=O)Nc4ccccc4N)cc2)O3)cc1 | nt | 1.3 | 48.1
C[C@H](CO)N1C[C@H](C)[C@H](CN(C)Cc2ccc(C(F)(F)F)cc2)Oc2ccc(NC(=O)Nc3ccccc3)cc2C1=O | nt | nt | 15.4
OC[C@H]1O[C@@H](Oc2ccc3c(c2)OC[C@H]2c4cc5c(cc4O[C@@H]32)OCO5)[C@H](O)[C@@H](O)[C@@H]1O | 0.2 | 1.6 | 12.8
COC(=O)c1cc(NC(=O)COc2ccccc2Cl)cc(C(=O)OC)c1 | 3.9 | 0.9 | 18.9
C[C@H](CO)N1C[C@H](C)[C@H](CN(C)Cc2ccc(Cl)c(Cl)c2)Oc2ccc(NS(=O)(=O)c3ccccc3)cc2CC1=O | 8.6 | -1.0 | 68.2
Cc1oc2c(c1C(=O)NCCCn1ccnc1)C(=O)c1ccccc1C2=O | nt | -5.4 | 141.3*
O=C(CSc1ccccc1)Nc1ccc(C(=O)Nc2ccc(Br)cc2C(=O)O)cc1 | -3.1 | nt | 15.9
C[C@@H]1CCCCO[C@@H](CN(C)CC2CCCCC2)[C@@H](C)CN([C@H](C)CO)C(=O)c2cc(NC(=O)c3ccccc3)ccc2O1 | 1.5 | -0.3 | 116.8*
C[C@@H]1CN([C@H](C)CO)C(=O)Cc2cc(NC(=O)Nc3ccc4c(c3)OCO4)ccc2O[C@H]1CN(C)Cc1ccc(-c2ccccc2)cc1 | 4.3 | 1.9 | 98.2*
CCCCCCCCNC(C)C(O)c1ccc(SC(C)C)cc1 (stereo not drawn) | 3.5 | nt | 120.5*
COc1ccc(-c2nnc(SCC(N)=O)n2C)cc1OC | 4.3 | 1.1 | -4.3
C[C@H]1CN([C@@H](C)CO)C(=O)c2cc(NC(=O)Nc3ccc(C(F)(F)F)cc3)ccc2O[C@H]1CN(C)Cc1ccncc1 | nt | 2.4 | 102.2*
Cc1cc(C(=O)Nc2cccc3c2O[C@H](CN(C)Cc2ccc(Oc4ccccc4)cc2)[C@H](C)CN([C@H](C)CO)C3=O)n(C)n1 | nt | -1.8 | 18.6
CCOC(=O)c1c(COC(C)=O)n(C)c2cc(Br)c(OC)cc12 | nt | -1.1 | 45.9
COc1ccc(NC(=O)CSc2nc(-c3ccccc3)cc(C(F)(F)F)n2)c([N+](=O)[O-])c1 | -0.8 | -0.8 | 12.8
CCn1c(SCC(=O)Nc2cc(Cl)ccc2Cl)nnc1-c1ccc(Cl)cc1 | -17.5 | -1.2 | -29.5
CCOC(=O)c1c(NC(=O)CSc2ccccn2)sc(C)c1C | -0.5 | nt | 3.2
Cc1ccc(NS(=O)(=O)c2cccc(C(=O)Nc3ccccc3)c2)cc1 | nt | 1.1 | 26.9
C[C@@H]1CN([C@H](C)CO)C(=O)Cc2cc(NS(C)(=O)=O)ccc2O[C@@H]1CN(C)Cc1ccc(C(=O)Nc2ccccc2N)cc1 | nt | 1.0 | 36.4
SMILES | STK33 inh | PD-1 reverse act | NOMO-1 viab
Nc1ncnc(NCCN2CCOCC2)c1[N+](=O)[O-] | -0.9 | 1.5 | -21.0
Cc1cc(NC(=O)CN(c2ccc(Cl)cc2)S(C)(=O)=O)ccc1Br | -4.5 | nt | 23.5
c1cncc(-c2nc3c4c5c(sc4ncn3n2)CCCC5)c1 | nt | 1.1 | 2.1
C[C@@H]1CN([C@@H](C)CO)C(=O)c2cc(NC(=O)Nc3ccc(C(F)(F)F)cc3)ccc2O[C@H]1CN(C)S(=O)(=O)c1ccc(Cl)cc1 | nt | -1.1 | 93.2*
CCOC(=O)c1c(NC(=O)CSc2nc(C)ccc2C#N)sc2c1CCC2 | -1.3 | nt | ?
CNc1cc(NC)c2ncnc3c2c1C(=O)c1ccccc1-3 | nt | 0.0 | 25.3
O=C1NN=C(c2ccccc2)/C1=C1\OC(c2ccccc2)=CS1 | nt | -0.3 | 138.8*
